Screens from PubChem BioAssay.
LYP inh 2 – PTPN22 phosphatase inhibitors, primary screen, biochemical, DiFMUP fluorescence, 2 µM; inhibition, % at 2 µM; 96,000 compounds, 0.21% hits; Tyrosine-protein phosphatase non-receptor type 22 (Homo sapiens), Q9Y2R2; recombinant LYP catalytic domain;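 active = inhibition at 2 µM at or above a set limit, the screen mean plus 3 SD, cut at about 24% in these data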
Target sequence (Q9Y2R2 whole entry, looked up, the tested form may be a part): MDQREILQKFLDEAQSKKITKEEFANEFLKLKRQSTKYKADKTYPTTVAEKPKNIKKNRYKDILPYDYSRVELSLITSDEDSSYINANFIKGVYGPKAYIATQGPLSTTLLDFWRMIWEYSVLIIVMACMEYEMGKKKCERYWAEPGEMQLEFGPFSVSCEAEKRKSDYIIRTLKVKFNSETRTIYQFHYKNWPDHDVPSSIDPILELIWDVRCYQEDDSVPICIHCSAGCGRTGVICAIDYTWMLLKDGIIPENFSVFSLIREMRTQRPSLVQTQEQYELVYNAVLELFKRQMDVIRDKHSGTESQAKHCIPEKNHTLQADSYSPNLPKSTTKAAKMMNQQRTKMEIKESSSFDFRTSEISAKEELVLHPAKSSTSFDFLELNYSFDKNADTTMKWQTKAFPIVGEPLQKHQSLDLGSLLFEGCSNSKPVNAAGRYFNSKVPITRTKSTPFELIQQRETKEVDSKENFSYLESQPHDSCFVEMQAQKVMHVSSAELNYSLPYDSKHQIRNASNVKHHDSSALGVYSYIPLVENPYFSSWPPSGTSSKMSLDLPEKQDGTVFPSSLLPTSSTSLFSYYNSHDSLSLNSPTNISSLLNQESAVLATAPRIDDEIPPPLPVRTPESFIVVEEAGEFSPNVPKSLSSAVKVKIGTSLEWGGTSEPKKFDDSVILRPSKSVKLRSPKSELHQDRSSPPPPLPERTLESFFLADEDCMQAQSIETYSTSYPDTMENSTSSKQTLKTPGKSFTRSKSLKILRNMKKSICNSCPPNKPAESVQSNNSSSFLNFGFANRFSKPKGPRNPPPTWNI
HUVEC tox IL1B – cytotoxicity in IL-1B stimulated HUVEC, primary screen, cytotoxicity control for IL-1B NFkB translocation project, imaging, Hoechst nuclear count, IL-1B stimulus; cell count reduction, % at 2 µM; 94,000 compounds, 0.41% hits; HUVEC cell count loss;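 active = cell count reduction more than 3 SD above the screen-wide mean, cut at about 70% in these data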
LYP act – LYP phosphatase activators, primary screen, biochemical, DiFMUP fluorescence, 2 µM; Tyrosine-protein phosphatase non-receptor type 22 (Homo sapiens), Q9Y2R2; recombinant LYP; 0 = plate median, 100 = signal doubled; activation, % at 2 µM; 96,000 compounds, 0.11% hits; AID 697, 2007;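 active = activation at 2 µM above a set limit, the mean plus 5 SD, cut at about 37% in these data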
NFkB transloc pot – enhancers of NFkB p65 translocation in HUVEC – imaging, IL-1B stimulus, high-content imaging, primary screen | activation, % at 2 µM | HUVEC IL-1B NFkB p65 nuclear translocation imaging | 94,000 compounds, 0.3% hits;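 active = activation above 40%, about the mean plus 3 SD, also judged a hit on visual image review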;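 note: percent activation is computed from the nuclear over cytoplasmic p65 intensity ratio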
NFkB transloc inh – inhibitors of IL-1B driven NFkB p65 nuclear import, primary screen, imaging, HUVEC, IL-1B stimulus, high-content imaging | 94,000 compounds, 0.43% hits | AID 796, 2007 | HUVEC IL-1B NFkB p65 nuclear translocation imaging | inhibition, % at 2 µM;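 active = inhibition above about 30% together with a positive call from visual inspection of the well image, limit read from the data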;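 note: nuclear over cytoplasmic p65 intensity ratio measured by imaging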
Each line names hits and unclear results; the compound was inactive in the other large screens. The list is not random: actives were taken first. Their share in the collection is about 1.3%.

CCn1nc(C(=O)OCC(=O)c2cc(C)n(Cc3cccs3)c2C)c2ccccc2c1=O	LYP inh 2 24
CC(Sc1nnc(-c2cccs2)n1-c1ccccc1)C(=O)NCc1ccc2c(c1)OCO2 (stereo unspecified)	none
COC(=O)C(O)(CC(=O)Nc1ccc(Cl)cc1Cl)C(F)(F)F (stereo unspecified)	none
O=C(O)C1CC=CCC1C(=O)NCc1ccc2c(c1)OCO2 (stereo unspecified)	none
CC(C)Cn1c(SCc2nc3ccccc3c(=O)[nH]2)nc2ccccc2c1=O	none
c1ccc(-n2nnnc2OCCOc2nnnn2-c2ccccc2)cc1	HUVEC tox IL1B 94
Cc1ccc2c(C(=O)CN3CCN(C4CCCCC4)CC3)c(C)[nH]c2c1	HUVEC tox IL1B 92
CCOC(=O)CSc1nnc(N)s1	none
O=C(NCCc1csc(-c2cccnc2)n1)c1cccc2ccccc12	HUVEC tox IL1B 79, NFkB transloc inh 35
CCn1c(NCc2cccs2)nc2ccccc21	HUVEC tox IL1B 87
CC(C)Oc1nnnn1-c1ccccc1	none
CCN(c1ccc(NC(=O)COC(=O)CCC(=O)c2ccc(F)cc2)cc1)C(C)C	none
CCOC(=O)C1=C(C)NC(C)=C(C(=O)OCC)C1c1sccc1C	none
C=CCn1c(SC(C)CC)nc(O)cc1=O (stereo unspecified)	none
O=C(O)CCCN=CC1=C(O)C(C(=O)c2ccccc2)CCC1=O (stereo unspecified)	none
Cc1cc(C)n(CC(O)Cn2c3ccccc3c3ccccc32)n1 (stereo unspecified)	none
CCn1c(-c2cc3c(C(F)(F)F)nn(C)c3s2)n[nH]c1=S	none
CC1Cc2ccccc2N1C(=O)CSc1nnc2n1C(C)(C)Cc1ccccc1-2 (stereo unspecified)	HUVEC tox IL1B 95, NFkB transloc inh 98
CCn1c(SCC(=O)N2c3ccccc3CC2C)nnc1-c1ccco1 (stereo unspecified)	NFkB transloc inh 45
COc1cc(CNC2CCC(C)C2)cc(OC)c1 (stereo unspecified)	HUVEC tox IL1B 89
O=C1Nc2ccccc2C(O)(C(=O)NCc2ccc3c(c2)OCO3)N1c1ccc(Cl)c(Cl)c1 (stereo unspecified)	none
CC(C)C(NS(=O)(=O)c1cccs1)C(=O)NCCN1CCN(c2ccccc2)CC1 (stereo unspecified)	NFkB transloc inh 33
CCCCn1nnnc1NCc1ccc(C)s1	none
COC(=O)C(O)(CC(=O)Nc1ccc(Cl)cc1F)C(F)(F)F (stereo unspecified)	NFkB transloc inh 32
CC(NCc1ccccc1)C1COc2ccccc2O1 (stereo unspecified)	NFkB transloc pot 49
O=C(Nc1cnc2ccccc2c1)C1COc2ccccc2O1 (stereo unspecified)	LYP inh 2 28
COc1cc(NC(=O)Nc2cccc(C(C)=O)c2)cc(OC)c1OC	HUVEC tox IL1B 72
O=C(Nc1ccc2nc(-c3cccs3)[nH]c2c1)c1cccs1	HUVEC tox IL1B 90
c1ccc(-c2csc(Nc3ccc4c(c3)OCCO4)n2)cc1	NFkB transloc inh 44
Cc1ccc(CNC(=O)C(NS(=O)(=O)c2cccs2)C(C)C)cc1 (stereo unspecified)	none
Cc1cc(NC(=O)CSc2nc3sc(C)c(C)c3c(=O)n2C2CCCC2)no1	none
O=c1c2cnn(-c3ccc(F)cc3)c2ncn1Cc1ccccc1	none
CCNC(=O)CN(CCc1ccccc1)S(=O)(=O)c1ccc(OC)cc1	none
CCOc1cc2[nH]c(=O)n(CCC(=O)N3CCN(c4ccccc4OC)CC3)c(=O)c2cc1OCC	none
CCSc1nc(C(F)(F)F)cc(=O)n1-c1ccccc1	none
CC1(C)NC(=O)N(CC(=O)Nc2nc(-c3ccc(F)cc3)cs2)C1=O	none
CCOc1ccc(CNC(=O)C2CCCN(S(C)(=O)=O)C2)cc1OC (stereo unspecified)	none
O=C(C(Cl)Cl)N1c2ccccc2OCC1c1ccccc1 (stereo unspecified)	none
COc1ccccc1N1CCN(C(=O)c2cc(-c3ccc(Cl)cc3)on2)CC1	NFkB transloc inh 44
COc1ccc(N2CCN(C(c3cc(OC)ccc3OC)c3nnnn3CC3CCCO3)CC2)cc1 (stereo unspecified)	none
Cc1cc(C)nc(SCNC(=O)c2ccccc2)n1	HUVEC tox IL1B 81
Cc1c(/C(O)=C2/C(=O)C(=O)N(CCN3CCOCC3)C2c2cccnc2)cnn1-c1ccccc1 (stereo unspecified)	NFkB transloc pot 60
O=C1N/C(=N/N=C/c2ccccc2)SC1(c1ccccc1)c1ccccc1	none
Cc1ccc(CNC(=O)c2ccc(Br)o2)cc1	none
CCOC(=O)Cc1csc(NC(=O)c2ccc(NC(C)=O)cc2)n1	none
O=C(COc1ccc(Br)cc1)NCc1ccccn1	NFkB transloc pot 41
CCOC(=O)C(C(=O)NCc1ccc(F)cc1)c1ncc(C(F)(F)F)cc1Cl (stereo unspecified)	HUVEC tox IL1B 86
Cc1c(CCOC(=O)CC23CC4CC(CC(C4)C2)C3)sc[n+]1Cc1ccccc1	none
CCc1[nH]nc2c1C(c1cccnc1)C(C#N)=C(N)O2 (stereo unspecified)	NFkB transloc pot 43
CNC(=O)CN(C)S(=O)(=O)c1ccc(F)cc1	NFkB transloc pot 44
O=C(NCc1cn2ccccc2n1)c1ccc(Br)o1	NFkB transloc inh 32
O=C(Cn1nc(-c2cccc([N+](=O)[O-])c2)c2ccccc2c1=O)Nc1cccnc1	none
Cc1ccc2c(c1)SC1=NC(c3ccccc3)(C(F)(F)F)NC(=O)N12 (stereo unspecified)	none
C=CCN1C(=O)C2C(C(=O)NC3CCCCC3)C3C=CC2(O3)C1C(=O)NC1CCCC1 (stereo unspecified)	HUVEC tox IL1B 90, NFkB transloc inh 100
Cc1c(CCOC(=O)C2C3CC4CC(C3)CC2C4)sc[n+]1CC(=O)c1ccc(Br)cc1 (stereo unspecified)	LYP inh 2 33
O=C1CCCCN1CCc1c[nH]c2ccccc12	HUVEC tox IL1B 86
O=C(Nc1ccncc1)C1COc2ccccc2O1 (stereo unspecified)	none
Cc1nccn1CC(O)Cn1c2ccccc2c2ccccc21 (stereo unspecified)	NFkB transloc pot 46
O=C(CC1CCCC1)Nc1nnc(C2CC2)s1	none
CCNC(=O)CN(Cc1ccccc1)S(=O)(=O)c1ccccc1	NFkB transloc inh 36
COC(=O)c1cc(COc2ccc3c(c2)oc(=O)c2ccccc23)c(C)o1	none
O=[N+]([O-])c1ccc(N2CCN(CCO)CC2)cc1Sc1nc2ccccc2[nH]1	none
O=C(NCC1COCCO1)C1CCN(S(=O)(=O)c2ccccc2)CC1 (stereo unspecified)	HUVEC tox IL1B 94, NFkB transloc inh 96
CCNc1ccc(Br)cc(C(=O)/C=C/c2ccc(Cl)cc2Cl)c1=O	none
COc1ccccc1N1CCN(C(=O)c2cc(-c3ccc(C)cc3)on2)CC1	none
Cc1ccc2c(c1)N(CC(=O)Nc1ccc3c(c1)OCCO3)C(=O)CO2	HUVEC tox IL1B 91, NFkB transloc inh 99
CCOc1ccc(CNC(=O)C2CCN(S(=O)(=O)CC)CC2)cc1OC	HUVEC tox IL1B 94
O=C(Nc1ccc(-c2nc3ccc(NC(=O)c4cccs4)cc3[nH]2)cc1)c1cccs1	LYP inh 2 29
